Compounds with a hit are over-represented: about 3.8% of the library has one in this group of screens.
tim10-1 inh = growth inhibitors of tim10-1 mutant yeast, primary screen, luminescence, uHTS; S. cerevisiae tim10-1 ts strain growth, BacTiter-Glo, 24 h; inhibition, % at 20 µM; 330,000 compounds, 2.2% hits; AID 463190, 2010;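 active = inhibition of at least 40%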;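 note: mutant grown at 25 °C; 0% = DMSO wells with yeast and 100% = wells holding no yeast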
Yeast superoxide = reduction of superoxide in aged yeast, primary screen, HTS; S. cerevisiae aged cells, superoxide DHE fluorescence; active compounds read low; superoxide response (% of plate mean), % at 10 µM; 330,000 compounds, 0.18% hits; AID 2690, 2010;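 active = superoxide response under a set limit, about three screen SD below normal, cut at about 65% in these data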;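 note: yeast aged for seven days with compound at 30 °C before DHE staining; 100% = average MFI of all compound-treated wells on the plate with controls excluded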
TIM10 inh = growth inhibitors of isogenic TIM10 control yeast, primary screen, counter-screen for tim10-1 yeast inhibitor project, luminescence, uHTS; S. cerevisiae TIM10 strain growth, BacTiter-Glo luminescence, 24 h; inhibition, % at 10 µM; 330,000 compounds, 1.4% hits; AID 463195, 2010;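 active = inhibition of 40% or more at the single tested concentration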;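 note: wild-type TIM10 isogenic control strain grown at permissive 25 °C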
tim23-1 inh = growth inhibitors of tim23-1 mutant yeast, primary screen, luminescence, uHTS | S. cerevisiae tim23-1 growth, BacTiter-Glo luminescence, 24 h | inhibition, % at 20 µM | 330,000 compounds, 1.3% hits;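 active = growth inhibition of the mutant yeast at or above 50%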;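 note: temperature-sensitive mutant grown at 25 °C; plate controls were DMSO-treated mutant yeast for no effect and medium wells lacking yeast for full effect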
NLRP3 yeast inh = NALP3 inflammasome inhibitors in reconstituted yeast, primary screen, luminescence, uHTS; inhibition, % at 10 µM; Yeast reconstituted NLRP3/ASC/caspase-1, beta-gal luminescence, 24 h; 330,000 compounds, 0.39% hits;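 active = inhibition of 50% or more; inactive = inhibition below 50%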;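 note: plate controls were induced DMSO wells for no effect and uninduced yeast grown without galactose for full effect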
NALP3 yeast conf = NALP3 inhibitors retested in yeast, confirmation, luminescence, single concentration | yeast expressing human NALP3 | inhibition, % at 10 µM | 1,300 compounds, 81% hits | AID 435006, 2010 | shares compounds with NLRP3 yeast inh; in the data active = inhibition above about 48%
Casp1 ASC ctr = CASP1-PYCARD signaling inhibition in yeast, confirmatory test, counterassay for NLRP3 inhibitor program, one-dose; AID 488784, 2010; 1,000 compounds, 66% hits; yeast expressing Caspase-1-ASC, luminescence counter screen; inhibition, % at 10 µM; shares compounds with NLRP3 yeast inh
NALP3 retest = NALP3 inhibitors in yeast, repeat test, confirmation, luminescence, single concentration, retest; AID 488794, 2010; inhibition, % at 10 µM; 1,000 compounds, 53% hits; yeast expressing human NALP3, luminescence read-out; shares compounds with NLRP3 yeast inh
tim10-1 conf = growth inhibitors of tim10-1 mutant yeast, confirmation, single concentration, luminescence, S. cerevisiae. shares compounds with tim10-1 inh. AID 463213, 2010. inhibition, % at 20 µM. 7,400 compounds, 56% hits. S. cerevisiae tim10-1 ts strain growth, BacTiter-Glo, 24 h;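 active = inhibition of yeast growth at or above a set limit in either of two repeat tests at 20 µM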;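 note: tim10-1 mutant grown at permissive 25 °C to find synthetic lethal compounds; 0% = DMSO yeast wells and 100% = medium wells without yeast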
TIM10 conf = growth inhibitors of wild-type TIM10 yeast, confirmation, counter-screen for tim10-1 synthetic lethality project, single concentration, luminescence, S. cerevisiae. shares compounds with TIM10 inh. S. cerevisiae tim10 strain growth, BacTiter-Glo luminescence, 24 h. inhibition, % at 10 µM. 4,600 compounds, 63% hits. AID 463215, 2010;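 active = inhibition of yeast growth at or above a set limit in either of two replicates at 10 µM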;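 note: this counterscreen used the strain with wild-type TIM10; 0% = yeast with DMSO and 100% = medium wells lacking yeast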
tim23-1 confirm = tim23-1 mutant yeast growth inhibitors, confirmation, luminescence, single concentration; S. cerevisiae tim23-1 growth, BacTiter-Glo luminescence, 24 h; shares compounds with tim23-1 inh; inhibition, % at 20 µM; 4,400 compounds, 83% hits; AID 463218, 2010;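 active = inhibition above about 39% in either of two replicate wells at 20 µM, limit read from the data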;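 note: temperature-sensitive tim23-1 mutant grown at 25 °C; 0% = DMSO wells with yeast and 100% = medium wells without yeast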
Starred values were filed as active, the others as inactive; x = no result given. Cut-off read from the data, not from the text of the source, unless noted: active = inhibition above about 50%; inactive = the rest.

SMILES	tim10-1 inh	Yeast superoxide	TIM10 inh	tim23-1 inh	NLRP3 yeast inh	NALP3 yeast conf	Casp1 ASC ctr	NALP3 retest	others
C#CC[N+]1(C)[C@@H]2CC(OC(=O)C(CO)c3ccccc3)C[C@H]1C(O)C2 (stereo partly specified)	7.9	96.9	-5.3	-1.1	-1.3	x	x	x
CC12CCC3C(CC=C4CC(O)CCC43C)C1C/C(=C\c1cccc(F)c1)C2=O (stereo unspecified)	5.0	99.7	-6.0	-0.1	13.3	x	x	x
COC(=O)C1=C(c2ccc(-c3ccccc3)c(F)c2)C[C@@H]2CC[C@H]1N2C(=O)NCc1ccco1	15.4	86.4	4.3	28.2	8.9	x	x	x
O=c1oc2ccccc2c(O)c1[C@H]1c2ccc(O)cc2Oc2c1c(=O)oc1ccccc21	52.7*	92.4	68.5*	56.7*	79.1*	84.9*	87.3*	77.8*	tim10-1 conf=58.1*;TIM10 conf=59.3*;tim23-1 confirm=47.9*
O=[N+]([O-])c1cc(F)c(N2CCCCC2)cc1Br	11.7	122.0	11.3	32.2	42.7	x	x	x
COc1ccc(-n2c(O)c(C=NCCN3CCN(C(C)=O)CC3)c(=O)[nH]c2=S)cc1	-2.7	104.0	1.5	5.4	53.3*	67.3*	29.2	35.8
Cc1cccc(N2C(=O)NC(=O)/C(=C\c3cc(C)n(-c4sc5c(c4C#N)CCCC5)c3C)C2=O)c1C	36.4	46.0*	19.0	16.3	10.5	x	x	x
CCCCn1c(O)c(C=Nc2c(C)n(C)n(-c3ccccc3)c2=O)c(=O)[nH]c1=O	-9.5	95.0	1.9	-5.1	10.1	x	x	x
O=C(Nc1ccc(C(F)(F)F)cc1)c1cccn(Cc2ccc3c(c2)OC(F)(F)O3)c1=O	45.8*	98.6	32.8	11.5	13.9	x	x	x	tim10-1 conf=21.1
C[C@]12CCC3C(CC[C@H]4C[C@H](OC(=O)c5cccnc5)CC[C@]34C)C1CCC2=O (stereo partly specified)	25.0	114.0	3.6	30.1	54.4*	60.2*	x	x
O=C(O)c1ccccc1-c1ccc(C=C2C(=O)N(c3ccccc3)C(=S)N(c3ccccc3)C2=O)o1	43.0*	107.0	17.7	35.1	13.6	x	x	x	tim10-1 conf=38.7*
COc1ccc(N2C(=O)CC(N3CC=C(c4ccccc4)CC3)C2=O)cc1 (stereo unspecified)	42.5*	90.4	26.7	28.5	10.6	x	x	x	tim10-1 conf=22.1
CCN(CC)C(=O)c1ccc(NC(=S)NC(=O)CCc2ccccc2)cc1	42.1*	91.4	22.7	32.9	4.6	x	x	x	tim10-1 conf=21.3
C[C@H]1[C@H](OC(=O)CCC(=O)NCc2ccc(C(=O)O)cc2)O[C@@H]2O[C@@]3(C)CC[C@H]4[C@H](C)CC[C@@H]1C24OO3	43.1*	91.1	10.3	21.0	5.3	x	x	x	tim10-1 conf=20.1
Cc1ccccc1C(O)(Cc1ccccc1)C1CN2CCC1CC2 (stereo unspecified)	1.2	108.2	2.0	9.7	16.6	x	x	x
CC(N)C(=O)OC(C)(C)Cc1ccc(Cl)cc1 (stereo unspecified)	11.6	95.6	14.1	11.4	68.8*	56.4*	48.1	56.1*
CO[C@H]1CC=C2CCN3CCC4=C(CC(=O)OC4)[C@]23C1	4.6	102.4	10.5	16.4	20.5	x	x	x
COc1ccc(NC2(C#N)CCCCC2)cc1	0.4	96.2	-4.7	-3.3	21.2	x	x	x
CC1(C)C2([N+](=O)[O-])CN3CC1([N+](=O)[O-])CN(C2)C3c1ccccn1 (stereo unspecified)	15.6	109.7	4.2	-0.8	5.2	x	x	x
C[C@]12CC[C@H](O)CC1=CC[C@@H]1[C@@H]2CC[C@@]2(C)[C@H]1CC[C@]2(C)O	34.6	100.6	19.3	22.0	59.1*	67.3*	59.5*	46.8
CC1CCN(C(=O)c2ccc(N3CC4CC(C3)c3cccc(=O)n3C4)c([N+](=O)[O-])c2)CC1 (stereo unspecified)	14.1	103.2	5.9	2.5	17.0	x	x	x
C[C@]12CC[C@@H](O)CC1=CCC1C2CC[C@]2(C)C(=O)[C@H](F)CC12 (stereo partly specified)	11.5	75.7	-15.6	17.2	49.8	x	x	x
COCc1cc(OC(=O)N(C)C)nc(-c2ccccc2)n1	-3.3	117.7	-8.5	11.7	15.2	x	x	x
CCOC(=O)N(c1ccccc1)P1(=S)OCC(C)O1 (stereo unspecified)	50.0*	93.5	-19.5	6.6	9.4	x	x	x	tim10-1 conf=11.6
CC(C)(C)c1cc(C=C(C#N)C#N)cc(C(C)(C)C)c1O	77.8*	85.4	69.8*	61.9*	75.5*	90.8*	98.4*	95.5*	tim10-1 conf=82.3*;TIM10 conf=82.8*;tim23-1 confirm=72.3*
SMILES	tim10-1 inh	Yeast superoxide	TIM10 inh	tim23-1 inh	NLRP3 yeast inh	NALP3 yeast conf	Casp1 ASC ctr	NALP3 retest	others
CC(C)c1ccc(C2NCc3ccccc3-n3cccc32)cc1 (stereo unspecified)	33.8	99.8	5.1	34.5	63.9*	39.8	60.1*	57.8*
Cc1cc(OCC(=O)N2CCC(C(=O)NCC(C)C)CC2)c2c3c(c(=O)oc2c1)CCCC3	18.2	129.3	8.0	8.3	-1.2	x	x	x
COc1ccc(-c2nn(CCC#N)cc2C(=O)NCc2ccccc2)cc1[N+](=O)[O-]	-12.6	101.3	-9.3	2.0	17.9	x	x	x
O=[N+]([O-])c1ccc(N2CCCCCC2)c2ncccc12	15.8	76.7	-0.9	10.3	54.1*	55.9*	52.9*	52.3*
COc1ccc(C(=O)C(Cc2ccccc2)N(C)C)cc1 (stereo unspecified)	21.6	86.8	-4.3	19.4	55.7*	71.6*	43.9	39.0
O=c1cccc2n1CC1CC2CN(c2ncnc3c2cnn3-c2ccccc2)C1 (stereo unspecified)	19.1	105.7	-4.1	21.0	14.1	x	x	x
Cc1c(-c2cccc(Cl)c2)nc2ccccc2c1C(=O)N1CCC2(CC1)OCCO2	25.6	86.7	23.4	28.4	76.7*	44.7	21.4	12.8
CC(C)[C@H]1CC2C3CC=C4C[C@@H](O)CC[C@]4(C)C3CC[C@]2(C)[C@H]1O (stereo partly specified)	1.6	80.2	18.7	20.9	53.1*	56.3*	x	x
NP(=O)(OCCCc1ccccc1)Oc1ccc(Cl)cc1 (stereo unspecified)	11.1	104.8	-10.2	18.7	38.1	x	x	x
